Calls of active or inactive are those of the source. Unless noted, no rule for the calls is given here.

Consider five compounds from PubChem BioAssay.

Assay [1] deals with Wnt5a (protein binding on small-molecule microarray). Briefly: small molecules binding Wnt5a protein – biophysical, small-molecule microarray, 635/667 nm fluorescence, primary screen (AID 1142).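 Also: fluorescence read at 667 nm with signal to noise per printed feature.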 The conditions noted are these: 635 nm fluorescence, higher = more signal.
A short description of assay [2]: ATP-based viability of Huh7 replicon cells – cell-based, CellTiter-Glo luminescence, basal, 48 h, cytotoxicity control for HCV replication inhibitor project, primary screen (AID 1143).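 Also: Huh7 hepatoma cells carrying a hepatitis C replication reporter with no stimulus; test concentration not given here.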 The conditions noted are these: higher = more signal, called active from +8 up or from −8 down. In general terms: In antiviral work, replicon cells carry a viral genome segment that copies itself.

A short description of assay [3]: Pseudomonas biofilm growth suppression – PAO1 strain, BacTiter-Glo luminescence, LB-PBS, primary screen (AID 1144). Particulars: P. aeruginosa PAO1 biofilm, 12 h, higher = more signal.
A short description of assay [4]: basal CRE-LacZ reporter activity in PC12 – cell-based, unstimulated, primary screen (AID 1145). Particulars: no forskolin, luminescence, 4.5 h, higher = more signal, called active from +8 up or from −8 down.
Assay [5] in a line: forskolin-driven CRE-LacZ activity in PC12 – cell-based, CRE-LacZ reporter, forskolin-stimulated, primary screen (AID 1146).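 Also: PC12 cells with 6xCRE LacZ reporter stimulated by forskolin 10 µM; beta-galactosidase reporter signal reflecting CREB driven transcription.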 The conditions noted are these: luminescence, 4.5 h, higher = more signal, called active from +8 up or from −8 down.
The target in assay [6] is Streptavidin (Streptomyces avidinii) (UniProt P22629). The experiment in a line: compounds binding control protein streptavidin – biophysical, small-molecule microarray, 635/667 nm fluorescence, artefact control for SMM compound annotation, primary screen (AID 1147).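 Also: signal reflects streptavidin binding to arrayed compounds as a control protein.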 Particulars: higher = more signal.
Streptavidin (Streptomyces avidinii), sequence (P22629 whole entry, looked up): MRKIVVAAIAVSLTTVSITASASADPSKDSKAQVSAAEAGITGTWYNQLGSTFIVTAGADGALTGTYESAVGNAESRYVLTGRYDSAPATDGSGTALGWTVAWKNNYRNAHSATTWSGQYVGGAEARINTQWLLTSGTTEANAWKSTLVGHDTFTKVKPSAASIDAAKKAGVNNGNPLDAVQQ
Assay [7] in a line: probe aInhba binding on compound microarray – biochemical, small-molecule microarray, 635/667 nm fluorescence, primary screen (AID 1148).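 Also: score merges 667nm spot fluorescence with signal-to-noise for antibody binding to printed compounds.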 The conditions noted are these: higher = more signal.
Assay [8] has as its target Torsin-1A (Homo sapiens) (UniProt O14656). Briefly: TOR1A wild-type binding on microarray – cell lysate, small-molecule microarray, lysate, 635/667 nm, primary screen (AID 1149). Particulars: COS7 hTOR1A-WT lysate, 635 nm fluorescence, higher = more signal.
For assay [9] the target is unchanged. The experiment in a line: torsin A mutant lysate binding on microarrays – cell lysate, small-molecule microarray, COS7 lysate, 635/667 nm fluorescence, primary screen (AID 1150).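 Also: score pools 667 nm emission and signal to noise measuring lysate protein binding.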 Particulars: COS7 hTOR1A mutant lysate, 635 nm fluorescence, higher = more signal.
Assay [10] has as its system Sonic hedgehog protein (Shh). The experiment in a line: Sonic hedgehog microarray binding compounds – biochemical, small-molecule microarray, 635/667 nm fluorescence, primary screen (AID 1151).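 Also: Shh protein binding to compounds spotted on small-molecule microarray slides; score combines spot fluorescence intensity with signal-to-noise across triplicate slides.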 Particulars: 635 nm fluorescence, higher = more signal.
A short description of assay [11]: optical density shifts of acrAB sulA E. coli – strain DRC41, OD650, 48 h, E. coli filamentation inducer project, primary screen (AID 1152).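 Also: E. coli MC1000 strain DRC41 lacking acrAB efflux pump and sulA.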 The conditions noted are these: higher = more signal, called active from +8 up or from −8 down.
A short description of assay [12]: probe aLefty1 binding on compound microarray – biochemical, small-molecule microarray, 635/667 nm fluorescence, primary screen (AID 1153).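 Also: score merges spot fluorescence with signal-to-noise ratio from the scanned slide images.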 Particulars: higher = more signal.
A short description of assay [13]: plasmodial surface anion channel blockers, osmotic lysis – cell-based, P. falciparum Indochina, OD700, 1 h, primary screen (AID 1154). Particulars: P. falciparum Indochina infected RBC osmotic lysis, higher = more signal, called active from +8 up or from −8 down.
A short description of assay [14]: plasmodial surface anion channel blockers, osmotic lysis – cell-based, P. falciparum Indochina, OD700, 2 h, primary screen (AID 1155).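 Also: lysis reports solute entry through the parasite surface anion channel PSAC.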 Particulars: P. falciparum Indochina infected erythrocytes, higher = more signal, called active from +8 up or from −8 down.
Assay [15] in a line: changes in parasitized red cell lysis, either direction – P. falciparum Indochina, OD700, 3 h, PSAC antagonist project, primary screen (AID 1156). The conditions noted are these: P. falciparum-infected erythrocytes, osmotic lysis, higher = more signal, called active from +8 up or from −8 down.
Assay [16] in a line: plasmodial surface anion channel blockers, osmotic lysis – cell-based, P. falciparum Indochina, OD700, 18 h, primary screen (AID 1157). The conditions noted are these: P. falciparum Indochina infected erythrocytes, osmotic lysis OD700, 18 h; higher = more signal, called active from +8 up or from −8 down.
Assay [17] can be described thus: S6 kinase pathway phospho-S6 level changes – cell-based, A549, cytoblot, luminescence, serum-stimulated, primary screen (AID 1158).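 Also: serum-stimulated A549 lung adenocarcinoma cells; signal is phosphorylated S6 detected by cytoblot immunostaining with HRP secondary.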 Particulars: 5 h, higher = more signal.
For assay [18], the target named is NADPH oxidase 2 (Homo sapiens) (UniProt P04839). The experiment in a line: compounds shifting NOX2 Amplex Red fluorescence – cell-based, HEK293-NOX2, PMA-stimulated, NOX inhibitor project, primary screen (AID 1159). Also: test concentration not given here. Particulars: 45 min, higher = more signal, called active from +8 up or from −8 down.
NADPH oxidase 2 (Homo sapiens), sequence (P04839 whole entry, looked up): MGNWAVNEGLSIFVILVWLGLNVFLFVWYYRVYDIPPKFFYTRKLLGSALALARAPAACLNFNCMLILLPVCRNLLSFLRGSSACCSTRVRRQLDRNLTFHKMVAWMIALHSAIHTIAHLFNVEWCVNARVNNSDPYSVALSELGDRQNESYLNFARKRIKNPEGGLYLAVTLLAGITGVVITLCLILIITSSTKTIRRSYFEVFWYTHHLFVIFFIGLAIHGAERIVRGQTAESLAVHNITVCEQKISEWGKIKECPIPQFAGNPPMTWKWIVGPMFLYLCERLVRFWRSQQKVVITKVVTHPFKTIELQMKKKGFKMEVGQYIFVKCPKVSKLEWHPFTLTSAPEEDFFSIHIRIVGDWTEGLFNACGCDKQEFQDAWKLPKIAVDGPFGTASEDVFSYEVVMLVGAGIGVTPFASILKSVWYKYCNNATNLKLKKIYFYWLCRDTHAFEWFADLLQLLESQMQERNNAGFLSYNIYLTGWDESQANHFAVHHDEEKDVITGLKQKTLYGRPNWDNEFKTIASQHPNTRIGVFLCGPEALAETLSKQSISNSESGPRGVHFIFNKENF
Assay [19] concerns the target NADPH oxidase 4 (Homo sapiens) (UniProt Q9NPH5). The experiment in a line: compounds shifting NOX4 Amplex Red fluorescence – cell-based, HEK293-NOX4, tetracycline-induced, NOX inhibitor project, primary screen (AID 1160). The conditions noted are these: HEK293-NOX4, Amplex Red H2O2 fluorescence, 45 min; higher = more signal, called active from +8 up or from −8 down.
Assay [20] addresses NADPH oxidase 5 (Homo sapiens) (UniProt Q96PH1). The experiment in a line: compounds shifting NOX5 Amplex Red fluorescence – cell-based, HEK293-NOX5, NOX inhibitor project, primary screen (AID 1161). The conditions noted are these: HEK293-NOX5, ionomycin, 45 min, higher = more signal.

NADPH oxidase 5 (Homo sapiens), sequence (Q96PH1 whole entry, looked up): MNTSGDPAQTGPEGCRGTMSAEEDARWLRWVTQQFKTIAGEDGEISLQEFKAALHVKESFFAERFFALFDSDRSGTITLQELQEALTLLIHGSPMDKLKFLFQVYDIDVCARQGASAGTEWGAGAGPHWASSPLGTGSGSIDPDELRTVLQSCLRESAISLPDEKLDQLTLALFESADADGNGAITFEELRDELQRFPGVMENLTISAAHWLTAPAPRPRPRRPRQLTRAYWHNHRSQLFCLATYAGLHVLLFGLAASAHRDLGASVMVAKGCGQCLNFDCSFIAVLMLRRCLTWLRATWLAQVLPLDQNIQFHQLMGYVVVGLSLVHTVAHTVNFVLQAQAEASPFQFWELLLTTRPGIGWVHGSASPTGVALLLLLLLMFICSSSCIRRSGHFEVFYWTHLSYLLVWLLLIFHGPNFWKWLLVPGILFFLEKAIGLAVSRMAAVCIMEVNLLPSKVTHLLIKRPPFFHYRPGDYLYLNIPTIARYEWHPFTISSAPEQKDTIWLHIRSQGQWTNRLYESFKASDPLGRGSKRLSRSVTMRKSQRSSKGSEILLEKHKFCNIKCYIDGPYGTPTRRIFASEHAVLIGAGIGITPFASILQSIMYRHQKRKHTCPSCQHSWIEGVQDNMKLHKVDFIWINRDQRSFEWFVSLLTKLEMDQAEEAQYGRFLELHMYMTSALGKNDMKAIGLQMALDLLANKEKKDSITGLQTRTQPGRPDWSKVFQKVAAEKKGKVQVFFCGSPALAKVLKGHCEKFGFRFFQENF
NADPH oxidase 4 (Homo sapiens), sequence (Q9NPH5 whole entry, looked up): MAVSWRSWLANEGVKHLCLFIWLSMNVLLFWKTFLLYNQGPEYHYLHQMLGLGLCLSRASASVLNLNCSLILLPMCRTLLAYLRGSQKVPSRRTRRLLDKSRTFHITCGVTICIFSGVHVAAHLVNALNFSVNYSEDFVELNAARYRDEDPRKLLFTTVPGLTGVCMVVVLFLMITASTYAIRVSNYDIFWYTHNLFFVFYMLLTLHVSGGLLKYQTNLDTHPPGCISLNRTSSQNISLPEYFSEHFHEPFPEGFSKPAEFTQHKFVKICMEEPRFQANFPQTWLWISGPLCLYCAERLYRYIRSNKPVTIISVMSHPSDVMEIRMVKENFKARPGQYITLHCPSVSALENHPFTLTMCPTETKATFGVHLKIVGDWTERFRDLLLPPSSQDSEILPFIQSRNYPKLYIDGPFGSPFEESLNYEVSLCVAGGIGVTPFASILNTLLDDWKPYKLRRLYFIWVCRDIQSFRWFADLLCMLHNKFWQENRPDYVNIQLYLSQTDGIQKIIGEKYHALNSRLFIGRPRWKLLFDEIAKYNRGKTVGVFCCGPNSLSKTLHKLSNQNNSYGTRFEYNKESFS
Torsin-1A (Homo sapiens), sequence (O14656 whole entry, looked up): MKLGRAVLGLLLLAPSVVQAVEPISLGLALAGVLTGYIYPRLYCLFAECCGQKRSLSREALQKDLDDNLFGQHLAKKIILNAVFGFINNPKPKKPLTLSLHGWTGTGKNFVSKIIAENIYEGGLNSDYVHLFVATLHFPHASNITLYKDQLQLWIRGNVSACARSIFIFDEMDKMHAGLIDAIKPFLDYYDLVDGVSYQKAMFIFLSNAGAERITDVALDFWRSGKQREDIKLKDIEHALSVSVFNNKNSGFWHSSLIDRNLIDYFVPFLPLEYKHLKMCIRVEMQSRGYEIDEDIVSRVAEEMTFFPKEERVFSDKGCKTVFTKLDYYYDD

On to `CC(=O)OC[C@H]1O[C@@H](ON=C(C)CCN2CCCCc3nc(C)c(C)cc32)[C@H](OC(C)=O)[C@@H](OC(C)=O)[C@@H]1OC(C)=O`, for which the composite z-score in assay [1] is 0.752; in assay [6], -0.452; in assay [7], 0.144; with Torsin-1A (Homo sapiens) [8], 0.987; with Torsin-1A (Homo sapiens) [9], 1.12; in assay [10], 1.64. In assay [12], this compound came in with a composite z-score of -0.0601. Further, the z-score in [2] was -2.39 (inactive); in [3], 0.0375 (inactive); in [4], 2.32 (inactive); in [5], -0.494 (inactive); in assay [11] it was -0.998 (inactive); in assay [13], -0.323 (inactive). Also, the z-score is -0.558 (inactive) in assay [14]; 1.16 (inactive) in assay [15]; -1.5 (inactive) in assay [16]; 0.314 in assay [17]; -1.31 (inactive) in assay [18]; -1.24 (inactive) in assay [19]. Moreover, in assay [20], the z-score is -2.54.
Turning to `CCOC(=O)[C@H](CC(C)C)NC(=O)CCC1CC(OC(=O)NCCc2ccc(F)cc2)CC2(CCCC(COC(=O)NCCCN3CCCC3=O)O2)O1` (stereo not given in full), the composite z-score in assay [1] was 0.189; in assay [6] it was 0.484; in [7], -0.0195; with Torsin-1A (Homo sapiens) [8], 1.66; with Torsin-1A (Homo sapiens) [9], 0.1; in [10] it was 0.894. In assay [12], this compound gave a composite z-score of -0.28. For the same compound, the z-score in [2] was 0.378 (inactive); in assay [3], -0.31 (inactive); in assay [4], 0.109 (inactive); in assay [5], 0.319 (inactive); in assay [11], -0.237 (inactive); in assay [13] it was 1.3 (inactive). Moreover, the z-score in assay [14] is 0.0591 (inactive); in assay [15] it was -0.172 (inactive); in [16], -0.194 (inactive); in assay [17], 0.181; in [18], 0.575 (inactive); in [19], 0.775 (inactive). Further, the z-score in assay [20] is 0.802.
For `CC(CCC(=O)OC[C@H]1O[C@H](C#Cc2ccccc2)C=C[C@@H]1Oc1ccc(C)cc1)=NO[C@@H](C)c1cc(-c2c(C)cc(C)cc2C)no1`, the composite z-score in assay [1] was -0.693; in [6], -0.831; in assay [7], -0.242; with Torsin-1A (Homo sapiens) [8], -2.59; with Torsin-1A (Homo sapiens) [9], -1.74; in assay [10] it was -0.719. Besides, the composite z-score in [12] is -0.0929. The z-score in assay [2] is -0.629 (inactive); in assay [3] it was -0.702 (inactive); in [4] it was 0.085 (inactive); in [5], 1.02 (inactive); in assay [11], 0.357 (inactive); in assay [13] it was 1.34 (inactive). The z-score in assay [14] is 0.674 (inactive); in assay [15] it was 1.23 (inactive); in [16] it was 0.221 (inactive); in assay [17] it was 0.814; in assay [18], 0.731 (inactive); in assay [19], 0.344 (inactive). Besides, the z-score in [20] is 0.287.
Regarding `CCOC(=O)[C@H](Cc1ccccc1)NC(=O)CCC1CC(OC(=O)NCc2ccc3c(c2)OCO3)CC2(CCCC(COC(=O)NCCCN3CCCC3=O)O2)O1` (stereo not given in full), the composite z-score in assay [1] was 0.0512; in assay [6], 0.669; in [7] it was -0.0736; with Torsin-1A (Homo sapiens) [8] it was 0.408; with Torsin-1A (Homo sapiens) [9], 0.078; in assay [10], 1.53. The composite z-score in assay [12] was -0.572. For the same compound, the z-score in [2] is -1.98 (inactive); in assay [3], 0.14 (inactive); in assay [4], 1.01 (inactive); in [5], -0.257 (inactive); in assay [11], 0.169 (inactive); in assay [13] it was -0.709 (inactive). In addition, the z-score in assay [14] was 0.274 (inactive); in assay [15], 0.218 (inactive); in [16], 0.151 (inactive); in assay [17], 0.125; in assay [18], 0.996 (inactive); in [19] it was 0.689 (inactive). Further, the z-score in [20] was -0.044.
`COC(=O)[C@@H]1CC[C@H](C)[C@@H](c2ccc(C)cc2)N1C(=O)c1ccc(C=NO[C@@H](C)c2cc(-c3c(C)cc(C)cc3C)no2)cc1`: the composite z-score was 0.153 in [1]; 0.152 in assay [6]; -0.0986 in assay [7]; 1.62 in the assay with Torsin-1A (Homo sapiens) [8]; 0.763 in the assay with Torsin-1A (Homo sapiens) [9]; 0.707 in [10]. Also, the composite z-score in [12] is -0.242. Besides, the z-score is -1.31 (inactive) in assay [2]; 0.209 (inactive) in assay [3]; -0.0591 (inactive) in assay [4]; -0.187 (inactive) in assay [5]; 0.934 (inactive) in assay [11]; 1.12 (inactive) in assay [13]. The z-score is 0.804 (inactive) in [14]; 0.894 (inactive) in assay [15]; 0.662 (inactive) in [16]; 0.677 in assay [17]; 0.564 (inactive) in assay [18]; 0.945 (inactive) in [19]. Besides, in assay [20], the z-score was 0.406.
